Reference: ChEMBL document CHEMBL1157539, “Thousands of chemical starting points for antimalarial lead identification” (Nature, 2010)

The compounds below were run on Plasmodium falciparum (assay: GSK_TCMDC: Inhibition of Plasmodium falciparum 3D7 in whole red blood cells, using parasite LDH activity as an index of growth. Test compounds present at 2uM).
Type: functional

Structure (SMILES) | Inhibition
Cc1ccc(O)cc1Nc1ccnc2ccc(-c3csc(CNCCN4CCOCC4)n3)cc12 | 100%
N#Cc1cccc(Nc2nccc(Nc3ccc(Oc4ccccc4)cc3)n2)c1 | 94%
CCOc1ccc2[nH]c(C)cc(=NN=Cc3ccc(Cl)cc3)c2c1 | 100%

Each compound was assayed on Plasmodium falciparum (assay: GSK_TCMDC: Inhibition of Plasmodium falciparum Dd2 in whole red blood cells, using parasite LDH activity as an index of growth. Test compounds present at 2uM).
Type: functional

Structure (SMILES) | Inhibition
CCN(CC)CCOC(=O)c1ccc(NC(=O)c2cc(-c3ccc(C)cc3)nc3ccccc23)cc1.Cl | 12%
Cc1cc2ncn(-c3ccnc(N4CCN(CCCN5CCCC5)CC4)n3)c2cc1C.O=C(O)C(F)(F)F | 49%
O=C(Nc1ccc(F)cc1)c1ccc(C(=O)NC2CCN(CC3CCCCC3)CC2)cc1.O=C(O)C(F)(F)F | 0%
O=C(/C=C/c1ccc(Cl)c(Cl)c1)NCCCCCN1CCC(NC(=O)Nc2ccc(F)cc2F)CC1 | 23%
Cc1cc(N[C@@H](CC(C)C)C(=O)NCCOc2ccccc2)nc(NCC2CCCCC2)n1.O=C(O)C(F)(F)F | 53%
CCN(CCCN1CCCCC1)c1cc(C)nc(Nc2ccc(C)cc2)n1.O=C(O)C(F)(F)F | 10%
CN1CCN(CCCN(Cc2ccc(-c3ccc(CNCc4ccc5c(c4)OCO5)cc3)cc2)C(=O)CCC2CCCC2)CC1.O=C(O)C(F)(F)F | 85%
CCCC(C)Nc1nc(C)cc(N[C@@H](CC(C)C)C(=O)Nc2ccc(OC)cc2)n1.O=C(O)C(F)(F)F (some centres not stated) | 68%
COc1ccc2nccc([C@@H](O)CN3CCC(NCc4cc5ccccc5cn4)CC3)c2n1.O=C(O)C(=O)O | 14%
Cc1cccc2nc(-c3ccc(-c4cccc(NC(=O)CCc5c[nH]cn5)c4)s3)[nH]c12 | 70%
Cc1cccc2nc(-c3cccc(-c4ccc(NC(=O)Nc5ccsc5)cc4)c3)[nH]c12 | 99%
O=C(Cc1ccc(-n2cnnn2)cc1)N(Cc1cncn1Cc1cccc(C(F)(F)F)c1)CC1CC1 | 0%
Br.Cc1cc(C)c(C)c(OCCCON2C(=N)N=C(N)NC2(C)C)c1C | 95%
COC(=O)COc1cc(C(=O)NCCCCN2CCC(c3ccc4c(c3OC)CCCC4)CC2)ccc1-c1ccc(Cl)cc1 | 21%
Cc1cccc2nc(-c3cccc(-c4cccc(NC(=O)CCc5c[nH]cn5)c4)c3)[nH]c12 | 86%
CCNc1cc(CC)nc(Nc2ccc(C)cc2)n1 | 24%
CC(C#N)Cc1ccc(-c2cnc(N)c3cc(-c4ccnc(N)n4)ccc23)cc1 (configuration not stated) | 62%

Structure (SMILES) | Inhibition
FC(F)(F)CNc1nc(Nc2ccc3ncccc3c2)nc2[nH]ccc12.O=C(O)C(F)(F)F | 83%
Cc1cc(C2CCN(CCCCNC(=O)c3ccc(NC(=O)c4ccc(Cl)cc4)cc3)CC2)c(C)cc1OCc1ccccn1.Cl | 65%
COc1ccc(Nc2ncc(OC)c(Nc3ccccc3C(N)=O)n2)cc1N1CCN(C)CC1.O=CO | 96%
CS(=O)(=O)c1ccc(-c2cncc(Cl)n2)cc1 | 95%
O=C(Nc1cccc(-c2ccc(CN3CCCC3)cc2)c1)c1ccc(Cl)cc1.O=C(O)C(F)(F)F | 47%
COc1ccc(Oc2ccc(Nc3ccnc4ccc(C(F)(F)F)cc34)cc2)cc1OC.Cl | 17%
Oc1cccc(Nc2nc(NCc3ccco3)c3ccccc3n2)c1 | 74%
CCN(CCNS(C)(=O)=O)c1ccc(N)c(C)c1.O.O=S(=O)(O)O | 11%
Cc1cccc(CC(=N)NCCCCCCNC(=N)Cc2cccc(C)c2)c1.Cl | 97%
CCn1nc(C(=O)NC2CCOc3ccccc32)c2ccccc2c1=O (configuration not stated) | 59%
Br.CCN(CC)CCn1c(=N)n(CC(=O)c2ccc(-c3ccccc3)cc2)c2ccccc21 | 38%
CC(C)Oc1cc2c(cc1NS(=O)(=O)c1ccc(-c3ccc(Cl)cc3)cc1)CCN(C)CC2.Cl | 65%
O=C(NCCCCN1CCC(c2ccc3c(c2OCC2COCO2)CCCC3)CC1)c1ccc(-c2ccc(C(F)(F)F)cc2)cc1 (configuration not stated) | 45%
CN1CCN(c2ccnc3ccc(NC(=O)Nc4cccc(C#N)c4)cc23)CC1 | 96%
CC(C)(CNCc1ccc(F)c(F)c1)c1nc(-c2ccc(Cl)c(O)c2)c(-c2ccncc2)[nH]1.Cl | 89%
CCCC1(NC[C@@H](O)[C@H](Cc2ccccc2)NC(=O)c2cc(NCC)cc(N3CCCCS3(=O)=O)c2)CC1.Cl | 98%
Fc1ccc(Nc2ccnc3cc(-c4ccc(CNCCN5CCOCC5)o4)ccc23)c(Cl)c1 | 99%
